# Calls of active or inactive are those of the source. The calls were made as follows: active = hit-call score of the fitted dose curve at least 0.9, where 1 is the maximum; inactive = score below 0.9.
# Read-out: Actin alpha 1 (ACTA1), ACTA1 (gene 58)
# Experiment: BSK_MyoF_ACTA1: BioMAP Diversity Plus: MyoF Assay for Actin alpha 1 (ACTA1) Biomarker Activity (AID 2284244)
# Settings: primary human lung fibroblasts
# Protocol: BSK_MyoF is a cell-based, multiplexed-readout assay that uses lung fibroblasts, […], with measurements taken at 24 hours after chemical dosing in a microplate: 96-well plate.BSK_MyoF_ACTA1 is an assay component measured in the BSK_MyoF assay. It measures a-SMA antibody related to regulation of gene expression using ELISA technology.Data from the assay component BSK_MyoF_ACTA1 was analyzed at the endpoint, BSK_MyoF_ACTA1, in the positive analysis fitting direction relative to DMSO as the negative control and baseline of activity. Using a type of binding reporter, gain or loss-of-signal activity can be used to understand protein changes. To generalize the intended target to other relatable targets, this assay endpoint is annotated to the 'cell adhesion molecules' intended target family, where the subfamily is 'actin'.
# The levels of cell surface (or secreted, indicated by the prefix "s") biomarker endpoints were measured by ELISA. Overt cytotoxicity to cells in confluent adherent cultures (all systems other than the BT system) was assessed by measuring total protein levels using sulforhodamine B (SRB) staining in parallel cultures at the time of biomarker measurements, indicated as SRB endpoints. For proliferation assays for adherent cell types, individual cell types are cultured at sub-confluence and relative cell numbers quantified by SRB staining at time points optimized for each system (48 h: 3C and CASM3C systems; 72 h: BT and HDF3CGF systems; 96 h: SAg system). SRB was performed by staining cells with 0.1% SRB after fixation with 10% TCA and reading wells at 560 nm.Viability and proliferation of PBMC (T cells) was quantified by Alamar Blue reduction for the SAg and BT systems. For PBMC viability (referred to as PBMC Cytotoxicity within the assay endpoint names), cells were plated (75,000/well in a 96-well plate) and then chemical samples added for 1 h before addition of activators, SEB and TSST-1 (20 ng/mL final concentration each). Cells were incubated for 90 h. Then, Alamar Blue (20 uL/well) (Invitrogen, Cat DAL1100) was added for 6 h, and the plates were read with a fluorescence microplate reader at 546/580 nm (excitation/emission). For PBMC proliferation, cells were plated and activated as above but incubated for only 16 h prior to addition of Alamar Blue. Plates were read after 6 h.
Compound,AC50,outcome
Cc1ccc(O)c(C(C)(C)C)c1,30.9 µM (active),
Cc1ccc(Nc2ccc(O)c3c2C(=O)c2ccccc2C3=O)cc1,,inactive
O=[N+]([O-])c1cc(C(F)(F)F)ccc1Cl,,inactive
CCCCCCCCCC=O,,inactive
C=C(C)C(=O)O[C@H]1C[C@@H]2CC[C@@]1(C)C2(C)C,33.1 µM (active),
CCCCC/C=C/C=C/C=O,31.6 µM (active),
CC(C)(COC(=O)c1ccccc1)COC(=O)c1ccccc1,,inactive
CNC[C@H](O)c1cccc(O)c1,,inactive
O=C(O)c1cn(C2CC2)c2cc(N3CCNCC3)c(F)cc2c1=O,,inactive
CCCCCCCCC=O,,inactive
c1ccc2sc(SN(C3CCCCC3)C3CCCCC3)nc2c1,5.57 µM (active),
CC(C)Oc1ccccc1O,,inactive
CC1COc2ccccc2N1C(=O)C(Cl)Cl (stereo not drawn),20 µM (active),
C=C[Si](OCC)(OCC)OCC,,inactive
CC(=O)/C=C/C1=C(C)CCCC1(C)C,,inactive
CC(C)c1ccc(C(C)C)cc1,,inactive
CCc1c(C)cc(N)c(CC)c1N,,inactive
CCCCC(CC)COC(=O)/C=C\C(=O)OCC(CC)CCCC (stereo not drawn),,inactive
O=C1CCCCCCCCCCCCCCO1,13.9 µM (active),

Compound,AC50,outcome
CCn1c2ccccc2c2cc(N)ccc21,,inactive
N#Cc1ccc(CC(=NNC(=O)Nc2ccc(OC(F)(F)F)cc2)c2cccc(C(F)(F)F)c2)cc1,,inactive
O=C1OC2(c3cc(Br)c(O)c(Br)c3Oc3c2cc(Br)c(O)c3Br)c2c(Cl)c(Cl)c(Cl)c(Cl)c21,5.23 µM (active),
O=C(O)C[C@H](O)C[C@H](O)/C=C/c1c(C2CC2)nc2ccccc2c1-c1ccc(F)cc1,1.37 µM (active),
CCCCCCCCCCCCCCCCCC(=O)OCC(CC)CCCC (stereo not drawn),,inactive
BrC1CCC(Br)C(Br)CCC(Br)C(Br)CCC1Br (stereo not drawn),,inactive
CC1CCC(C(C)CS)CC1S (stereo not drawn),9.28 µM (active),
O=C(O)c1cn(-c2ccc(F)cc2)c2cc(N3CCNCC3)c(F)cc2c1=O,,inactive
Nc1cc([N+](=O)[O-])ccc1Cl,,inactive
CCCCC(CC)COCCC#N (stereo not drawn),,inactive
c1ccc2c(c1)c1cccc3ccc4cccc2c4c31,,inactive
Cc1ccc2n[nH]nc2c1,,inactive
CC(=O)O[C@]1(C(C)=O)CC[C@H]2[C@@H]3C[C@H](C)C4=CC(=O)CC[C@]4(C)[C@H]3CC[C@@]21C,,inactive
CN(CCOc1ccc(CC2SC(=O)NC2=O)cc1)c1ccccn1 (stereo not drawn),,inactive
COC(=O)c1ccc(C)cc1,,inactive
O=C=NC1CCC(CC2CCC(N=C=O)CC2)CC1 (stereo not drawn),,inactive
C#C[C@]1(O)CC[C@H]2[C@@H]3CCC4=Cc5oncc5C[C@]4(C)[C@H]3CC[C@@]21C,,inactive
O=P(c1ccccc1)(c1ccccc1)c1ccccc1,,inactive
CC(=O)Nc1ccccc1O,,inactive

# Source: PubChem BioAssay (EPA / NIEHS)
